{"source": "PubChem BioAssay AID1159580", "about": "(chemical genetic matrix, 2015)", "test": "chemical genetic growth profiling, strain panel (AID 1159580);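 further: tested at 20 µM; growth read once vehicle control cultures reached saturation at 30 °C; 1 = growth at the plate median or of vehicle wells; lower values mean less growth of the strain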", "settings": "S. cerevisiae deletion strains, growth OD", "note": "The campaign covered roughly 5,500 compounds. About 2,000 (36%) were called active. Another 18% or so got no clear call; they are omitted. The list shows a part of the results. Values without a mark were called inactive. No stated cut-off is given here; in the data, active means normalized growth mostly below about 0.91 (no sharp cut-off); inconclusive means no clear call, values can overlap the other calls; inactive means mostly above about 0.92."}
{"smiles": "CC(C)[C@@H]1NC(=O)[C@H](CCCCN)NC(=O)[C@@H](Cc2c[nH]c3ccccc23)NC(=O)[C@H](Cc2ccc(O)cc2)NC(=O)[C@H](C)N(C)C(=O)[C@H](Cc2ccccc2)NC1=O", "values": [{"measurement": "normalized growth", "setting": "locus YAL040C, strain CLN3, active compounds read low", "result": 0.981}, {"measurement": "normalized growth", "setting": "locus YCL061C, strain MRC1 (second series), active compounds read low", "result": 0.988}, {"measurement": "normalized growth", "setting": "locus YDR363W, strain ESC2, active compounds read low", "result": 0.995}, {"measurement": "normalized growth", "setting": "locus YER002W, strain NOP16, active compounds read low", "result": 1.01}, {"measurement": "normalized growth", "setting": "locus YMR263W, strain SAP30, active compounds read low", "result": 0.994}, {"measurement": "normalized growth", "setting": "locus YMR307W, strain GAS1, active compounds read low", "result": "0.879 (active)"}, {"measurement": "normalized growth", "setting": "locus YNL175C, strain NOP13, active compounds read low", "result": 0.988}, {"measurement": "normalized growth", "setting": "locus YNL197C, strain WHI3, active compounds read low", "result": 0.988}, {"measurement": "normalized growth", "setting": "locus YNL224C, strain SQS1, active compounds read low", "result": 1}, {"measurement": "normalized growth", "setting": "locus YNL322C, strain KRE1, active compounds read low", "result": 0.984}, {"measurement": "normalized growth", "setting": "locus YOR083W, strain WHI5 (second series), active compounds read low", "result": 0.989}]}
